# Bioassay records from PubChem.
# Pf Dd2 inh: Plasmodium falciparum Dd2 growth inhibition; Potency, µM (highest dose often 28.9 µM), without a hit: top-dose activity, negative = inhibition, most hits filed as inhibitors; P. falciparum Dd2 growth, SYBR Green, 72 h; hit rate 4.3% among 120,000; AID 1347417; active = well fitted inhibition curve with a large enough effect;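 also: plate controls were DMSO vehicle for no effect and reference drug for full effect; nearly all actives have a fitted effect of over 65% in size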
#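 Readout: SYBR Green fluorescence, 485 nm excitation, 535 nm emission, after ~16 h lysis at 37C. Before that, Dd2-infected red cells (2.5% hematocrit) grew 72 h with compound, 29 uM top final concentration.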
# Numbers without * were called inactive; i = inactive; [ ] = dose if it differs, or a comment. The entries come from a sample that favours hits as a whole. Potency is read from the fitted curve at half-maximal effect.
SMILES,Pf Dd2 inh
COc1cccc([S+](=O)([O-])N2CCC3(CC2)C(=NC2CCCC2)NC(=O)N3c2cccnc2)c1,44%
Cc1ccccc1CC(=O)N1CCC2(CC1)N=C(c1cccc(Br)c1)NO2,-21%
CN(C)c1ccc(NC(=O)Cn2cccc2-c2nc(-c3ccc4c(c3)OCO4)no2)cc1,7%
CCCCCOc1ccccc1Cn1c(=O)oc2ccc(C)cc21,3%
CCOC(=O)c1c(C)oc2nc(C)nc(NCCCN3CCN(c4ccc(F)cc4)CC3)c12,11µM*
CCCNC(=O)C1CCC(Cn2c(=O)c3sccc3n(CC(=O)NCc3ccccc3)c2=O)CC1 (centres undefined),-16%
O=C(c1ccno1)N1C[C@@H]2OCC(=O)N(Cc3ccccn3)[C@@H]2C1,29%[44.1 µM]
CC(C)(C)CN1CCOC[C@H]1c1ncc(-c2ccccc2)[nH]1,i
CS(=O)(=O)N1C[C@H]2CCN(Cc3cc(Cl)ccc3F)C[C@H]21,-1%
CCc1noc(-c2cn(C3CCN(C(=O)c4sccc4C)C3)nn2)n1 (centres undefined),-25%
Cc1cc(=O)n(CC(=O)Nc2ccc(F)cc2)c(-c2ccccc2)n1,i
COc1ccc(-c2nnc(SCC(=O)N3CCCCC3)o2)cc1,-22%
COC(=O)[C@@H]1Cc2ncn(Cc3ccc(Cl)cc3)c2CN1S(=O)(=O)c1ccc(NC(C)=O)cc1,-7%
N#Cc1csc(N2CC3CCC(C2)N3CC(F)(F)F)n1,i
CC(O)c1cc2n(n1)CCN(C1CCN(C(=O)c3cnccn3)CC1)C2 (centres undefined),-5%
c1ccc(-c2cnc3n2C[C@H](CNCc2nccs2)OC3)cc1,i
COc1ccccc1C(=O)Nc1sc(Nc2ccccc2)nc1C(N)=O,40%
COc1ccc(-c2nc(C3CC(=O)N(c4ccc(F)c(Cl)c4)C3)no2)c(C)c1 (centres undefined),84%
Cc1ccc(NC(=O)C2CCN(C(=O)c3ncn4c3COC(c3ccc(F)cc3)C4)CC2)cc1C (centres undefined),i
O=C1NCCCCCCN(Cc2ccncc2)[C@@H]2CN(C(=O)Nc3ccccc3)CC[C@@H]12,i
O=C(C1CCCN(c2cnn(Cc3ccccc3)c(=O)c2)C1)N1CCN(C2CCCCC2)CC1 (centres undefined),-10%
CCCN(CCC)C(=O)CC1=CSC2=NC(CC)=C(C(=O)OC)C(c3cccc(F)c3)N12 (centres undefined),2.2µM*
COc1ccc(NC(=O)Cn2ccn3nc4c(c3c2=O)CCCCC4)cc1,13%
O=C(O)C1CC2(CCN(C(=O)NCc3ccccc3F)CC2)CN1 (centres undefined),-17%
CCn1cc(CN2CCc3nn(CC4CC4)c(=O)n3CC2)cn1,-3%
SMILES,Pf Dd2 inh
Cc1ccc(C)c(NC(=O)c2cc3n(n2)CC(c2ccc(Cl)cc2)OC3)c1 (centres undefined),i
Cc1cc(C(=O)N2CCC3(CCC(=O)N(CCCn4ccnc4)C3)CC2)c(C)o1,6%
O=C(Cn1nc(-c2ccc(F)cc2)ccc1=O)NC1CCCc2c1[nH]c1ccccc21 (centres undefined),-9%
O=C(c1nc(-c2cc(Cl)cc(Cl)c2)c2ccccn12)N1CCCC1,2%
COc1ccc(-c2cc(C(=O)N3CCOCC3)c3c(C4CCCN4)nn(C)c3n2)cc1 (centres undefined),-26%
CCOc1ccc(NC(=O)N2CC(c3nnc(-c4ccncc4)o3)C3(CCOCC3)C2)cc1 (centres undefined),-11%
CN(C)S(=O)(=O)NCC1CCCN(C(=O)Cc2ccc3c(c2)OCO3)C1 (centres undefined),11%
COc1cccc(N2C(=O)CSC23C(=O)N(Cc2ccccc2F)c2ccccc23)c1 (centres undefined),-19%
CCOc1ccccc1CNC(=O)[C@H]1CCC[C@H]1NC(=O)c1ccc(OC)cc1,11µM*
O=C(CCS(=O)(=O)c1ccccc1)N[C@H]1[C@@H]2CCO[C@@H]2[C@@H]1C1CCCC1,-5%
COC(=O)c1ccc(Cl)cc1NC(=O)N1CCC(CN2CCC(C)CC2)CC1,10µM*
COCCn1cnnc1CN(C)C(=O)c1ccc2nc(C)cn2c1,7%
CC(C)c1noc(-c2cn(C3CCN(C(=O)c4cccc(C(F)(F)F)c4)C3)nn2)n1 (centres undefined),10µM*
COc1ccc(-c2nnc(SCc3cccc(Cl)c3)o2)cc1,44%
O=C(NCc1ccc(F)cc1)C1CN(Cc2ccccc2)C(=O)N1 (centres undefined),-8%[44.1 µM]
O=C(c1cccc(N2CCCC2=O)c1)N1CCCC(O)(CN2CCCC2)C1 (centres undefined),-4%
COCC(=O)N[C@H]1C[C@@H](Cc2cc(-c3ccccc3)on2)C1(C)C,7.9µM*
Fc1cccc(-c2noc(-c3nc(-c4ccncc4)no3)n2)c1,-23%
O=C(C[C@@H]1CCNC[C@@H]1Cc1cc(COc2ccccc2)on1)NC1CCCCC1,-12%[44.1 µM]
COCCNC(=O)Cc1ccc(N(Cc2ccc(C)cc2)C(=O)c2ccco2)cc1,5.6µM*
CCc1nc(-c2c3n(c(=O)n(Cc4cc(F)ccc4F)c2=O)CCCC3)no1,0%
O=C1COc2ccc(N3CCCC3)nc2CN1Cc1ccccc1,-29%[44.1 µM]
COc1ccccc1C(=O)N1CCCn2nc(C)c(-c3ccccc3-c3ccccc3)c21,-17%[44.1 µM]
O=C(N[C@H](Cc1ccncc1)C1CC(O)C1)c1cccn1C1CC1 (some centres undefined),2%
Cn1cc(CN2C[C@@H]3OCC(=O)N[C@@H]3C2)c2ccccc21,i
SMILES,Pf Dd2 inh
CCc1ccc(N2CC(c3noc(-c4ccc(OC)nc4OC)n3)CC2=O)cc1 (centres undefined),18%
CC(=O)N1CCN(C2CCNCC2)C(=O)C1,i
Cc1ccc(-c2cc3c(=O)n(CCNC(=O)Cc4ccccc4Cl)ccn3n2)c(C)c1,-7%
O=C(NC1CC1)c1ccc2nnc(-c3cccnc3)n2c1,24%[44.1 µM]
COc1ccc(C(=O)N2C[C@@H](Oc3cccnc3)C[C@H]2C(=O)N2CCCC2)cn1,9%
COc1ccc(CN2CCCCC23Cc2ccccc2CN(C(C)=O)C3)cc1 (centres undefined),25%
COc1ccc(Cn2cc(C(=O)c3ccc(OC)cc3)c(=O)c3cc4c(cc32)OCCO4)cc1,8.9µM*
O=C(NCCc1ccccc1)c1ccc(CSc2nc3cccnc3n2Cc2ccc(F)cc2)cc1,8.9µM*
CCCCN1C(=O)c2ccccc2C(C(=O)NC(C)C)C12CCCCC2 (centres undefined),-23%
CC1(C)CNC(=O)c2nc(CC3(O)CCCC3)[nH]c2C1,6%
Cc1ncc(S(C)(=O)=O)c(N2CC(N3CCCCC3C)C2)n1 (centres undefined),-7%
Cc1ccc(CN2CCc3ncc(C(=O)NCc4ccccc4)n3CC2)o1,10%[44.1 µM]
COC(=O)CNC(=O)c1nc(-c2ccc(F)cc2)c2ccccn12,-12%[44.1 µM]
COc1ccc(OC)c(C2Nc3c(C)cc(C)cc3-c3cc(C)nn32)c1 (centres undefined),0.25µM*
CCCS(=O)(=O)N1CC(c2nc(CCOc3cccc(C)c3)no2)C1,-17%
CCN1c2cc(C(=O)N3CCN(c4ccccn4)CC3)ccc2C(=O)N2CCCCC21 (centres undefined),i
CC(=O)N1CCc2cc(Br)cc(S(=O)(=O)N3CCC(C(=O)N(C)c4cc(C)ccc4C)CC3)c21,-9%
COc1cccc(N2CCN(c3nc4ccc(C(=O)c5ccccc5)cc4n4c(C)nnc34)CC2)c1,6.3µM*
CCCCN1C(=O)c2[nH]nc(-c3ccccc3O)c2C1c1ccc(OCc2ccccc2)c(OC)c1 (centres undefined),11µM*
